Here are results for 52 molecules from ChEMBL document CHEMBL4513216, “Probing the Open Global Health Chemical Diversity Library for Multistage-Active Starting Points for Next-Generation Antimalarials” (ACS Infect Dis, 2020).

In all, about 68,000 compounds went through this assay and about 2,700 (4%) showed an effect of 50% or more. Only a selection was taken, and strong results are over-represented in it overall.

This assay relates to Plasmodium berghei. Kind of assay: Screen against P. berghei liver stage (PbLuc), transformed with Luciferase, at 2uM. The following applies: tested at 2 uM. It is filed as functional, HepG2.
With `CCc1nc(C2CCCN(C(=O)c3ccc(Cl)cc3)C2)no1` (configuration not stated), the INHIBITION amounted to 9.82%.

As for `CNC(=O)c1ccnc(CC2COc3c(cccc3OC)C2)c1` (configuration not stated), the INHIBITION is -12.13%.

Consider `CC(=O)N(C)Cc1cccc(NC(=O)c2cnn(C)c2C)c1`, for which the INHIBITION is -7.28%.

Turning to `O=C(Nc1cccnc1)[C@@H]1C[C@H]2OCC[C@H]2N(Cc2nccs2)C1`, the INHIBITION is reported as 1.06%.

As to `Cc1ccccc1CNc1ccccc1OCC(=O)N1CCOCC1`, the INHIBITION amounted to -64.94%.

Consider `CC(C)O[C@@H]1CC[C@H]2[C@H]1OCCN2C(=O)c1nn(C)c2ccccc12`, for which the INHIBITION came out at -13.37%.

Regarding `CC(=O)N1CCN(C(C)c2nnc(CC(C)C)o2)CC1` (configuration not stated), the INHIBITION was determined as 2.02%.

For the molecule `Cc1ccc2oc(=O)n(CC(=O)N3CCC4(CC3)CN(C)C(=O)O4)c2c1`, the INHIBITION is -55.13%.

On to `CCc1ccsc1C(=O)N(C)CCc1ccncc1`, for which the INHIBITION was found to be 70.66%.

Take `CC1CCCN(C(=O)Cn2cc(I)cn2)C1` (configuration not stated): the INHIBITION came to 37.18%.

As for `Cc1ccc(C2COCCN2C(=O)c2ccc(C)s2)o1` (configuration not stated), the INHIBITION is given as 3.63%.

With `Fc1cccc2[nH]c(CN3CCc4cncnc4C3)nc12`, the INHIBITION came to 7.24%.

On to `CC(CNC(=O)c1cnccn1)Oc1ccc(F)cc1` (configuration not stated), for which the INHIBITION is given as 52.84%.

With `CN(Cc1ccc([S+](C)[O-])cc1)c1ccc(Br)cn1` (configuration not stated), the INHIBITION came to 67.28%.

Consider `CC(C)C(C(=O)N1CCCN(c2nccs2)CC1)n1cncn1` (configuration not stated), for which the INHIBITION is on record as 15.47%.

On to `O=C(Cn1cnnn1)NCC1(O)CCCc2ccccc21` (configuration not stated), for which the INHIBITION was -4.62%.

Regarding `COC[C@H](C)Nc1cc(C)c2ccc(SC)cc2n1`, the INHIBITION is 45.56%.

In the case of `CC(C)c1ccc2c(c1)CCCN2C(=O)CN(C)S(C)(=O)=O`, the INHIBITION is given as -20.21%.

Turning to `COCc1ncc(CN2CCC3(CCNCC3)CC2)cn1`, the INHIBITION was -8.84%.

In the case of `CN(C)C[C@@H]1C[C@@H]2CN(C(=O)Cc3cccs3)CC[C@@H]2N1C`, the INHIBITION worked out at 54.01%.

In the case of `CN(Cc1ccccn1)C(=O)C(c1ccccc1)N1CCSCC1` (configuration not stated), the INHIBITION is reported as 19.48%.

Take `Cc1nc(CN(C)C2CCN(Cc3nc4ccccc4n3C)C2)no1` (configuration not stated): the INHIBITION amounted to -2.87%.

Regarding `Cc1n[nH]c(C2CN(CC(=O)NCCc3ccc(F)cc3)CCO2)n1` (configuration not stated), the INHIBITION is recorded as 5.47%.

Take `COCc1nc(C2CC2)nn1-c1cc(Cl)ccc1OC`: the INHIBITION is on record as 52.98%.

Consider `Cc1nc(C)c(CN2CCOC(CNc3cccnn3)C2)s1` (configuration not stated), for which the INHIBITION was found to be -15.28%.

On to `CN(Cc1nc(CC2CC2)no1)CC1Cc2ccccc2O1` (configuration not stated), for which the INHIBITION is recorded as 44.37%.

On to `Nc1nc(NCCc2[nH]nc3c2CCCC3)cc(N2CCOCC2)n1`, for which the INHIBITION is 67.28%.

With `CCC1CCCCN1Cc1nc2c(cnn2C)c(=O)[nH]1` (configuration not stated), the INHIBITION is reported as -31.57%.

As to `CCSCc1cccc(NC(=O)N(C)Cc2ncnn2C)c1`, the INHIBITION came to 72.05%.

Take `Cc1cccnc1NC(=O)N(CCO)Cc1ccsc1`: the INHIBITION is 36.95%.

With `Cc1cc(C2CCCN2CCCc2nc3ccccc3o2)on1` (configuration not stated), the INHIBITION was found to be -27.69%.

Consider `CC(C)(C)NC(=O)c1ccn(COc2c(Cl)cccc2Cl)n1`, for which the INHIBITION worked out at 31.42%.

As to `Cn1cnc(S(=O)(=O)N2CCO[C@H]3[C@@H](OCC4CC4)CC[C@@H]32)c1`, the INHIBITION came out at -6.83%.

As for `O=C(CS(=O)(=O)c1ccc(Cl)cc1)NC1CCCc2ccccc21` (configuration not stated), the INHIBITION came out at 44.37%.

For the molecule `NC(=O)N1CCCN(CC(=O)NCCc2c(F)cccc2F)CC1`, the INHIBITION was found to be 19.12%.

Turning to `COc1cccc(CC(=O)NC(C)c2nc3cccnc3n2C(C)C)c1` (configuration not stated), the INHIBITION was determined as 74.83%.

With `NC1CCCCN(Cc2cc(-c3ccccc3OC(F)(F)F)no2)C1` (configuration not stated), the INHIBITION stood at 28.63%.

Take `COc1c(C2CCCN2C(=O)c2ccc(C(N)=O)s2)c(C)nn1C` (configuration not stated): the INHIBITION was determined as -21.71%.

As to `Cc1ccccc1C(C)NC(=O)c1ccc(=O)n(C)c1` (configuration not stated), the INHIBITION worked out at 64.9%.

`N#Cc1ccc(C(=O)N2CC(c3nc(-c4ncccn4)no3)C2)cc1`: the INHIBITION worked out at 11.43%.

Regarding `CSCC(=O)N1CCC(Oc2cccc(C)c2)CC1`, the INHIBITION was 10.91%.

As for `N#Cc1cccc(N2CC3(CCN(C(=O)c4cccnc4)C3)CC2=O)c1` (configuration not stated), the INHIBITION was 11.72%.

As to `CCCC(=O)N(C)c1cccc2ncccc12`, the INHIBITION stood at 28.14%.

As to `COCCNC(=O)Cn1c(-c2ccco2)cc2cccnc21`, the INHIBITION was 37.87%.

`O=C(Cc1ccccc1)NCCNCc1cccc(O)c1`: the INHIBITION is given as 31.57%.

Take `Cc1cccc(CNc2n[nH]c(C)n2)c1`: the INHIBITION is listed as 14.11%.

For the molecule `COc1ccc(OCc2noc(CN(C)C3CCS(=O)(=O)C3)n2)cc1` (configuration not stated), the INHIBITION was 57.91%.

With `N#Cc1cc2n(n1)CCN(C(=O)CCc1c[nH]c3ccccc13)C2`, the INHIBITION is 76.29%.

As for `CCOC(=O)C1CCN(C(=O)CN2CCCC2c2ccccc2C)CC1` (configuration not stated), the INHIBITION was -16.19%.

Take `CCCC(=O)Nc1ccc(CC(=O)N(CC)CC2CCCCO2)cc1` (configuration not stated): the INHIBITION came to -5.44%.

On to `CC(C)(C)NC(=O)C1CSCN1S(=O)(=O)c1cccc(F)c1` (configuration not stated), for which the INHIBITION stood at 7.74%.

In the case of `CS(=O)(=O)NC[C@@H]1OC[C@H]2CN(C(=O)c3ccccc3)CC[C@H]21`, the INHIBITION was 39.18%.
